Screening data from PubChem.
An excerpt weighted towards active compounds, which were near 2.8% of everything screened.
SNCA expr inh: inhibitors of alpha-synuclein (SNCA) gene expression | HEK-293 SNCA-luciferase knock-in, luminescence, 24 h | Potency, µM (top dose mostly 57.2 µM), for the others: top-dose activity change, negative = inhibition, most hits filed as inhibitors | 140,000 tested, 0.17% active | AID 1671194;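 further: potency means the concentration at half of the fitted maximal effect; plate controls were DMSO cells for no effect and cell-free wells for full effect; nearly all actives have a fitted effect of over 45% in size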
HEK293 viab: counter-screen for SNCA expression inhibitors: cell viability. HEK-293-SNCA-luc viability, GF-AFC fluorescence, 24 h. Potency, µM (highest dose often 57.1 µM), without a hit: at the top dose activity change, negative = cytotoxicity, most hits filed as cytotoxic. 150,000 tested, 0.12% active. AID 1671193;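 further: potency means the concentration at half of the fitted maximal effect; 0% = DMSO-treated cells and -100% = medium-only wells without cells; nearly all actives have a fitted effect of over 30% in size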
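Cytotoxicity counterscreen: after 24 h compound treatment of genome-edited SNCA-luciferase HEK-293 cells, live-cell protease substrate GF-AFC read by fluorescence after 30 min; activity scaled between DMSO (0%) and medium-only (-100%), curves Hill-fitted.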
KDM5B inh: inhibitors of human KDM5B histone demethylase | KDM5B demethylase, FDH-coupled NADH fluorescence (FDH is formaldehyde dehydrogenase) | Potency, µM (titrated, usually from 57.7 µM), most hits filed as inhibitors | Q9UGL1 | 220,000 tested, 2.6% active; further: potency means the concentration at half of the fitted maximal effect; 0% is about no effect; nearly all actives have a fitted effect of over 70% in size
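Here, H3K4me3 peptide (12.5 µM in substrate mix) is demethylated by KDM5BΔAP, 200 nM final, after 10 min compound exposure. Formaldehyde product is coupled through FDH (0.25 U/mL in mix) to NADH fluorescence; 30-min ΔRFU feeds dose-response curves.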
IP6K1 inhibitor: IP6K1 kinase inhibition. IP6K1 kinase, ADP-Glo luminescence, 2 h; hits give low values. activity change, % (series mostly up to about 58 µM). 140,000 tested, 0.81% active; in the data active means activity change below about -25%; further: on the % scale 0 is the no-effect control and ±100 the full control effect
Target sequence (Q92551 whole entry, looked up): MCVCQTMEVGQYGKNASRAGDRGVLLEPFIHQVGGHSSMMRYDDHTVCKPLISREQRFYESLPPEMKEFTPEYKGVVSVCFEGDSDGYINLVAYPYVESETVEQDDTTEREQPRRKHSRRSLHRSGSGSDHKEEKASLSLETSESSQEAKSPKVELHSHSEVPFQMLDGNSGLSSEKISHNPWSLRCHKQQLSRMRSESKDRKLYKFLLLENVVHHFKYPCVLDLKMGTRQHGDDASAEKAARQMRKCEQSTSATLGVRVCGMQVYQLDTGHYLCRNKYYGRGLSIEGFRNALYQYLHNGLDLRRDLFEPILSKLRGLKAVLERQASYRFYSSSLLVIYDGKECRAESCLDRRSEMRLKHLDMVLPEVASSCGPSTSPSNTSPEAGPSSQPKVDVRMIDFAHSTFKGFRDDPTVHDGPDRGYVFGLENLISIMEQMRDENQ
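ADP-Glo luminescence measures ADP made by human IP6K1 during a 2 h RT reaction with ATP/IP6 (mix at 1.3 mM/130 uM); top library doses 57.5 and 19.1 uM final.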
* marks the source's active call; other numbers are inactive results; i = inactive; ? = inconclusive; nt = not tested or not shown; ! = repeats disagree; [ ] = remark or other dose. Unless noted, the call rests on the fitted dose curve; in most records, active means well fitted curve in the direction sought with a large enough effect; inconclusive means small, poorly fitted or top-dose-only effect, or another doubt; inactive means no such curve, though single readings can be large; an effect the other way counts as inactive or inconclusive.

SMILES | SNCA expr inh | HEK293 viab | KDM5B inh | IP6K1 inhibitor
CC(C)=C1CC[C@]23CO[C@H](C2)[C@@](O)(C(=O)O)CCC13 (some centres undefined) | nt | 1% | nt | 14
CCc1cnc(N2CCC3(CC2)C(=O)Nc2cc(Oc4ccccc4)c(OC)cc23)nc1 | ? | -13%[87.6 µM] | 32µM* | -14
Cc1ccccc1-c1ccc2n(c1=O)C[C@H]1C[C@@H]2CN(C(=O)c2cnccn2)C1 | 13%[87.6 µM] | 4%[87.6 µM] | i | 2
FC(F)(F)c1ccc(N2CCNCC2)nc1Cl | nt | -9% | nt | -6
CCOC(=O)[C@@H]1[C@H]2c3ccccc3N(C)C(=O)[C@H]2N(C(=O)NCc2ccccc2)[C@@H]1c1ccccc1 | nt | nt | nt | 0
O=C(C1CCCCC1)N1C[C@@H]2C[C@H](C1)c1ccc(C3CCCCC3)c(=O)n1C2 | -3%[87.6 µM] | 1%[87.6 µM] | ? | 11
CS(=O)(=O)N1C[C@H]2CCN(Cc3ccc[nH]3)C[C@H]21 | 34% | 2%[12.5 µM] | 14µM* | 18
Cc1nc(-c2ccccc2Br)cc([C@H]2CN3CC[C@H]2C[C@@H]3CNS(=O)(=O)c2cccs2)n1 | -21% | -8% | i | -4
CN1CCCCC1Cn1cc(C(=O)c2cc([N+](=O)[O-])ccc2I)c2ccccc21 (centres undefined) | nt | 24µM* | nt | 17
CC(C)CN1Cc2ccccc2-n2ccnc2C12CCN(C(=O)c1cccc(F)c1)CC2 | -19% | -19% | i | 18
Cc1nc(-c2ccco2)cc([C@H]2CN3CC[C@H]2C[C@@H]3CNC2CCOCC2)n1 | 11%[87.6 µM] | -11%[87.6 µM] | 22µM* | 4
CSCC(=O)N1C[C@@H]2C[C@H](C1)c1ccc(-c3cccc(C(F)(F)F)c3)c(=O)n1C2 | -6%[87.6 µM] | -10%[87.6 µM] | 35µM* | 9
CNc1ccc(OC2CCNCC2)nc1 | 0% | 14% | 28µM* | 18
CC(=O)Nc1ccc(S(=O)(=O)NC[C@H]2C[C@@H]3CCN2C[C@@H]3c2cc(-c3ccccc3Br)nc(C)n2)cc1 | 9% | -7% | i | 8
Cc1nc(-c2ccco2)cc([C@H]2CN3CC[C@H]2C[C@@H]3CNC(=O)c2cccs2)n1 | 29%[87.6 µM] | -5%[87.6 µM] | ? | 17
CC(C)(C)[C@]1(O)C[C@@H]2OC(=O)C[C@@]23C(=O)O[C@@H]2OC(=O)[C@@H](O)[C@]213 | nt | -10% | nt | 4
CN1c2ncccc2CN(Cc2ccccn2)CC[C@H]1CO | -4%[87.6 µM] | 6%[87.6 µM] | 32µM* | -11
COc1cc2c(cc1OCc1ccccc1)N(C(=O)c1cccc3[nH]ccc13)CC21CCN(C)CC1 | 16% | -10% | ? | -10
COCc1nnc2n1CCC(NC(=O)c1nn(C)c3ccccc13)CC2 (centres undefined) | 37% | 23% | 28µM* | -5
CC(C)(O)/C=C/C(=O)[C@](C)(O)[C@H]1[C@H](O)C[C@@]2(C)[C@@H]3CC=C4[C@@H](C[C@H](O)C(=O)C4(C)C)[C@]3(C)C(=O)C[C@]12C | nt | ? | nt | 8
CC(C)(C)CC(=O)N1C[C@@H]2C[C@H](C1)c1ccc(NC(=O)Nc3cccc(F)c3)c(=O)n1C2 | 62% | -3% | 28µM* | -14
Cn1nc2n(c1=O)CCC(NC(=O)c1nn(C)c3ccccc13)CC2 (centres undefined) | -24% | 10% | 18µM* | -12
C=CCCOC(=O)N1C[C@H](C(=O)OCC)[C@H]2c3ccccc3N(CC3CC3)C(=O)[C@]21C | ? | ? | nt | 5
CN1C(=O)[C@@H](Cc2c[nH]c3ccccc23)N=C(c2ccccc2F)c2ccccc21 | nt | -18% | nt | 0
CC(C)(O)C=CC(=O)[C@](C)(O)[C@H]1[C@H](O)C[C@]2(C)[C@@H]3CC=C4[C@@H](C=C(O)C(=O)C4(C)C)[C@]3(C)C(=O)C[C@@]12C | 14µM* | ? | nt | nt
SMILES | SNCA expr inh | HEK293 viab | KDM5B inh | IP6K1 inhibitor
Cc1nc(-c2ccco2)cc([C@H]2CN3CC[C@H]2C[C@@H]3CNC(=O)Nc2ccccc2)n1 | ? | -19%[87.6 µM] | ? | -8
O=C(C1CCCCC1)N1C[C@@H]2C[C@H](C1)c1ccc(-c3cccc(C(F)(F)F)c3)c(=O)n1C2 | 0% | -11% | 32µM* | 14
COc1ccc2c(c1OC)CN1CCc3cc4c(cc3C1C2)OCO4 (centres undefined) | 3µM*! | ? | nt | 14
Cc1nc(-c2ccco2)cc([C@H]2CN3CC[C@H]2C[C@@H]3CNC(=O)C2CCCCC2)n1 | -8%[87.6 µM] | -9%[87.6 µM] | 32µM* | -3
COc1cc2c(cc1OCC1CC1)NC(=O)C21CCN(c2ccnc(C)n2)CC1 | -8%[87.6 µM] | -16%[87.6 µM] | i | -16
COC1CC(O[C@H]2CC[C@]3(C=O)C4CC[C@]5(C)[C@@H](C6=CC(=O)OC6)CC[C@]5(O)[C@@H]4CC[C@@H]3C2)OC(C)C1O[C@@H]1O[C@H](CO)[C@@H](O[C@@H]2O[C@H](CO)[C@@H](O)[C@H](O)[C@H]2O)[C@H](O)[C@H]1O (some centres undefined) | nt | 5.7µM* | nt | 8
CCOc1cc(CNCCc2c[nH]c3ccc(OC)cc23)ccc1O | nt | nt | i | nt
CC[C@H]1CN2CC[C@H]1C[C@@H]2CN(Cc1cccs1)Cc1cccs1 | ? | ? | i | -7
O=C1CO[C@H]2CN(Cc3ccccn3)C[C@H]2N1Cc1ccccn1 | 12%[87.6 µM] | -17%[87.6 µM] | ? | 4
Cc1ccc2c(n1)N(C)[C@H](CO)CCN(CCC(C)C)C2 | 12%[87.6 µM] | 3%[87.6 µM] | 32µM* | -6
O=C(c1cccc(Cl)c1)N1CCC(C(=O)O)(c2ccccc2)CC1 | 0% | 4% | i | -11
CN1CCc2cc3c(cc2C1C1OC(=O)c2c1ccc1c2OCO1)OCO3 (centres undefined) | nt | 9% | nt | 1
COc1ccc(-c2cc([C@H]3CN4CC[C@H]3C[C@@H]4CNC(=O)NC(C)C)nc(C)n2)cc1OC | 5% | 1% | 32µM* | 8
CCOC(=O)[C@H]1CN(C(=O)COc2ccccc2)[C@]2(C)C(=O)N(CC(=O)N(C)C)c3ccccc3[C@H]12 | nt | nt | nt | -2
O=C(O)CCC(=O)N1C[C@@H]2C[C@H](C1)c1ccc(-c3ccc(Cl)cc3)c(=O)n1C2 | ? | 0%[87.6 µM] | 35µM* | -1
O=c1c(-c2cccs2)ccc2n1C[C@H]1C[C@@H]2CN(C2CCOCC2)C1 | 0%[87.6 µM] | ? | 35µM* | -2
COc1ccccc1-c1cc([C@H]2CN3CC[C@H]2C[C@@H]3CNS(=O)(=O)c2ccc(NC(C)=O)cc2)nc(C)n1 | -2% | -21% | 32µM* | -3
O=C(c1cnccn1)N1C[C@@H]2C[C@H](C1)c1ccc(-c3cccc(C(F)(F)F)c3)c(=O)n1C2 | -5% | 0% | 18µM* | 24
Cc1cnc(CCN)n1CC1CC1 | 1% | ? | 7.9µM* | -4
COCCn1c(C)cc(C(=O)N2[C@H]3CC[C@@H]2c2cnc(-c4ccc(F)cc4)nc2C3)c1C | 25µM* | ? | i | 12
CN1CCN(C(=O)Cc2c[nH]c3ncc(-c4cccc(F)c4)cc23)CC1 | 5%[87.6 µM] | 8%[87.6 µM] | 28µM* | -12
O=C(Nc1ccc(Br)cc1C(=O)c1ccccc1)c1ccccc1 | 0% | 13% | i | -8
CCOC(=O)[C@@H]1[C@H]2c3ccccc3N(CCOC)C(=O)[C@H]2N(C(=O)CC(C)C)[C@@H]1c1ccccc1 | nt | nt | nt | 2
